Measured values: the supplement of paper PMC8007513
Counter-ions that a name gives are not always drawn. ± gives the standard error. Hit rate of the full screen: of about 1,300 compounds, about 130 (10%) showed an effect of 50% or more. For the sample, strong results were picked, then their nearest neighbours and some compounds at random.

Test system: Trichoderma virens ATCC 9645
Experiment: growth yield (OD600) with compound + IPBC relative to untreated control; higher = less growth inhibition
Conditions: compound concentration: 100 uM, IPBC concentration: 200 ng/ml
Procedure, shortened: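 Trichoderma virens ATCC 9645 spores from 7-day potato dextrose agar plates were suspended in potato dextrose broth at 15,000 spores ml^−1. Aliquots of 100 μl with library compounds at 100 μM final, with or without a co-applied biocide at 200 ng ml^−1, were grown in 96-well plates at 30 °C. OD600 was read at 40 h and 72 h on a BioTek EL800. Growth is expressed relative to the control without either agent, as means of duplicate screens.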

Row | SMILES | growth yield (40 h) [%] | growth yield (72 h) [%]
1 | Cc1nnc(NS(=O)(=O)c2ccc(N)cc2)s1 [Sulfamethizole] + CCCCNC(=O)OCC#CI [3-iodo-2-propynyl butylcarbamate (IPBC)] | 93.7 ± 8.9 | 97.3 ± 7.1
2 | CCN1CCC[C@H]1CNC(=O)c1c(OC)ccc(Br)c1OC [Remoxipride Hydrochloride] + CCCCNC(=O)OCC#CI [3-iodo-2-propynyl butylcarbamate (IPBC)] | 101 ± 3.5 | 99 ± 1.5
3 | CC=CC(=O)N(CC)c1ccccc1C [Crotamiton] + CCCCNC(=O)OCC#CI [3-iodo-2-propynyl butylcarbamate (IPBC)] | 98.8 ± 5.1 | 102 ± 2.2
4 | C=CCOC(Cn1ccnc1)c1ccc(Cl)cc1Cl (stereo unspecified) [Enilconazole] + CCCCNC(=O)OCC#CI [3-iodo-2-propynyl butylcarbamate (IPBC)] | 3.34 ± 0.16 | 2.94 ± 0.21
5 | Clc1ccc(CO/N=C(\Cn2ccnc2)c2ccc(Cl)cc2Cl)c(Cl)c1 [Oxiconazole Nitrate] + CCCCNC(=O)OCC#CI [3-iodo-2-propynyl butylcarbamate (IPBC)] | 3.49 ± 0.32 | 2.1 ± 0.21
6 | Nc1ncnc2c1ncn2C1OC(COP(=O)(O)O)C(O)C1O (stereo unspecified) [Adenosine 5'-monophosphate monohydrate] + CCCCNC(=O)OCC#CI [3-iodo-2-propynyl butylcarbamate (IPBC)] | 79.4 ± 1.3 | 91.2 ± 1.1
7 | Clc1ccc(COC(Cn2ccnc2)c2ccc(Cl)cc2Cl)c(Cl)c1 (stereo unspecified) [Miconazole] + CCCCNC(=O)OCC#CI [3-iodo-2-propynyl butylcarbamate (IPBC)] | 2.8591 ± 3.6e-15 | 2.41 ± 0.1
8 | CC(C)(C)NC(=O)[C@@H]1CN(Cc2cccnc2)CCN1C[C@@H](O)C[C@@H](Cc1ccccc1)C(=O)N[C@H]1c2ccccc2C[C@H]1O [Indinavir sulfate] + CCCCNC(=O)OCC#CI [3-iodo-2-propynyl butylcarbamate (IPBC)] | 88.5 ± 3.3 | 89.78 ± 0.84
9 | C[N+]1(C)CCCC(OC(=O)C(O)(c2ccccc2)c2ccccc2)C1 (stereo unspecified) [Mepenzolate bromide] + CCCCNC(=O)OCC#CI [3-iodo-2-propynyl butylcarbamate (IPBC)] | 83.2 | 85.7 ± 0.94
10 | C=CCSCC1Nc2cc(Cl)c(S(N)(=O)=O)cc2S(=O)(=O)N1 (stereo unspecified) [Althiazide] + CCCCNC(=O)OCC#CI [3-iodo-2-propynyl butylcarbamate (IPBC)] | 98.16 ± 0.32 | 96.7 ± 0.21
11 | Cc1cc(/C=C/c2ccc3cc(N(C)C)ccc3[n+]2C)c(C)n1-c1ccccc1 [Pyrvinium pamoate] + CCCCNC(=O)OCC#CI [3-iodo-2-propynyl butylcarbamate (IPBC)] | 111 ± 4.5 | 111 ± 3.1
12 | NCCCCCC(=O)O [Aminocaproic acid] + CCCCNC(=O)OCC#CI [3-iodo-2-propynyl butylcarbamate (IPBC)] | 103 ± 13 | 98.9 ± 6.8
13 | Clc1ccc(CCC(Cn2ccnc2)Sc2c(Cl)cccc2Cl)cc1 (stereo unspecified) [Butoconazole nitrate] + CCCCNC(=O)OCC#CI [3-iodo-2-propynyl butylcarbamate (IPBC)] | 3.18 | 2.62 ± 0.1
